# This excerpt belongs to a sample that is enriched for hits.
# Tb PYK inh: inhibitors of Trypanosoma brucei pyruvate kinase | Q57TT1 | Potency, µM (titrated, usually from 76.8 µM), inactives show at the top dose activity, negative = inhibition, hits mostly inhibitors | 410,000 tested, 0.12% active | TbPYK enzyme, Kinase-Glo Plus ATP luminescence, 45 min; further: potency means the concentration at half of the fitted maximal effect; on the % scale 0 is the no-effect control and ±100 the full control effect; nearly all actives have a fitted effect of over 50% in size
#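 Readout: single end-point luminescence (Kinase-Glo Plus, 10 min). Reaction conditions were TbPYK/substrate plus 130 uM ADP, 45 min at RT, pH 7.2 TEA buffer. No-enzyme wells served as controls, and data were normalized before concentration-response fitting.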
# FBPA Giardia inh: inhibitors of Giardia lamblia fructose-1,6-bisphosphate aldolase. A8B2U2. purified Giardia FBPA. Potency, µM (titrated, usually from 59.6 µM), without a hit: top-dose activity, negative = inhibition, hits mostly inhibitors. 290,000 tested, 0.71% active; further: potency means the concentration at half of the fitted maximal effect; on the % scale 0 is the no-effect control and ±100 the full control effect; nearly all actives have a fitted effect of over 55% in size
#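 40 nM FBPA preincubated 10 min at RT with compound (up to 57.5 uM final), then substrate plus GAPDH/TPI/NAD/arsenate coupling and diaphorase/resazurin added. Fluorescence read after 20 min at RT, 525/598 nm.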
# CHX counter: affects cycloheximide protein synthesis inhibition readout, counter-screen. 300,000 tested, 12% active. AID 2314. max response, %. cell reporter, cycloheximide protein synthesis inhibition counterscreen; in the data active means max response mostly above about 13%, no sharp cut-off; inactive means mostly below about 14%; further: read at 38.3 µM for the half of the compounds with a filed dose; 0% is about no effect
# Sm TGR block: inhibitors of Schistosoma mansoni thioredoxin glutathione reductase; Q962Y6; purified TGR, DTNB reduction, TNB absorbance 405 nm; Potency, µM (highest dose often 114 µM), inactives show at the highest dose activity change, negative = inhibition, most hits filed as inhibitors; 360,000 tested, 3% active; AID 485364; further: potency means the concentration at half of the fitted maximal effect; on the % scale 0 is the no-effect control and ±100 the full control effect; nearly all actives have a fitted effect of over 60% in size
#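 Kinetic colorimetric format: TGR-catalysed, NADPH-driven DTNB reduction monitored via TNB absorbance. Enzyme dispensed at 20 nM; compound exposure 15 min at room temperature before reaction start.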
# Shiga toxin inh: blocks Shiga toxin action in Vero cells | Vero cells, Shiga toxin protein synthesis inhibition reporter | inhibition, % at 38.7 µM | 290,000 tested, 9.2% active; in the data active means inhibition mostly above about 28%, no sharp cut-off; inactive means mostly below about 43%; further: 0% is about no effect
# LmPK inhibitor: LmPK (Leishmania mexicana) enzyme inhibition; purified LmPK, Kinase-Glo ATP luminescence, 1 h; Q27686; 290,000 tested, 0.37% active; Potency, µM (highest dose often 57.5 µM), for inactives: at the top dose activity change, negative = inhibition, most hits filed as inhibitors; AID 1721; further: potency means the concentration at half of the fitted maximal effect; on the % scale 0 is the no-effect control and ±100 the full control effect
# Target sequence (Q27686 whole entry, looked up): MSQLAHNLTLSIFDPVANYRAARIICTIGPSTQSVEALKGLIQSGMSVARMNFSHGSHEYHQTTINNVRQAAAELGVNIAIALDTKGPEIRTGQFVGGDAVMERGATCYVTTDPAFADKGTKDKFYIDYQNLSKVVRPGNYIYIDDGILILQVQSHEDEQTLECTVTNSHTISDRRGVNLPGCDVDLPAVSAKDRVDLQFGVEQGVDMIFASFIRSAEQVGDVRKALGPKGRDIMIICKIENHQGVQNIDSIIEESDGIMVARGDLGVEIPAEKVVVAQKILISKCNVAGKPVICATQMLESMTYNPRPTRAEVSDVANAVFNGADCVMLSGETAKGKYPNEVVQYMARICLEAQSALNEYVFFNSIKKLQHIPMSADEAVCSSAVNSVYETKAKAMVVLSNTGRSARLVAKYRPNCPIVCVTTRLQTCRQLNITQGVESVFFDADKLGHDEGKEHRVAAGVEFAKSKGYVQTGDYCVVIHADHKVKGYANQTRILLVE
#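 0.1 nM LmPK, 0.5 mM PEP, 0.1 mM ADP; 50 mM imidazole pH 7.2, 7 mM MgCl2, 50 mM KCl; 1 h RT. Kinase-Glo luminescence readout, normalized to no-enzyme (full inhibition) and uninhibited wells.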
# * hit, by the source's call; ? = inconclusive; . = not tested or not shown; [ ] = remark or other dose. Unless noted, the call rests on the fitted dose curve; in most records, active means well fitted curve in the direction sought with a large enough effect; inconclusive means small, poorly fitted or top-dose-only effect, or another doubt; inactive means no such curve, though single readings can be large; an effect the other way counts as inactive or inconclusive.
SMILES,Tb PYK inh,FBPA Giardia inh,CHX counter,Sm TGR block,Shiga toxin inh,LmPK inhibitor
Cc1ccc(C(=O)NCc2ccco2)cc1Br,0.1%,-0.5%,1.1,44.7µM*,11.9,-3.1%
Cc1cc2occ(CC(=O)N(C)CC(=O)Nc3c(C)cccc3C)c2cc1C,-4.7%,.,.,-0.7%,.,.
CC1=C(C(=O)Nc2ccccc2C(=O)NC2CCC(C)CC2)SCCO1 (stereo not drawn),-2.7%,.,16.0*,0.2%,25.5,-5.0%
O=C(OCC(=O)c1ccc[nH]1)c1ccccc1,-1.9%,-1.5%,47.3*,11.2%,117.9*,-1.7%[11.5 µM]
Cc1ccc(S(=O)(=O)Nc2ccccc2CNc2ccccn2)cc1,3.4%,-17.0%,22.0*,3.9%,37.2*,1.1%
CCOC(=O)c1ccc(NS(=O)(=O)c2cc(-c3onc(C)c3C)ccc2C)cc1,3.7%,.,.,-0.8%,.,.
NS(=O)(=O)c1ccc(Sc2nc3ccccc3s2)c([N+](=O)[O-])c1,-3.3%,-11.8%,1.3,44.7µM*,7.5,7.8%
COc1ccc(C(=O)NCCSc2ccccc2)cc1OC,?,4.0%,32.9*,2.2%,64.1*,2.1%
CCCn1c(=O)c2sccc2n2c(CCCC(=O)NC3CCCCC3)nnc12,1.4%,.,.,5.0%,.,.
CC1CCCN(CCCOc2ccc(Cl)cc2Br)C1 (stereo not drawn),-10.7%,-23.1%,36.5*,-3.2%,102.7*,-5.5%
CC(=O)N(Cc1ccccc1)c1ncc2c(n1)c(=O)c(C#N)c1ccccn12,2.9%,?,1.0,44.7µM*,-8.1,1.0%
CCN(CC)C(=O)c1sc2nc(-c3ccc(OC)cc3)cn2c1C,-22.9%,3.2%,38.1*,2.8%,77.2*,-15.2%
C=CCSc1nc2ccccc2n1S(=O)(=O)c1ccc(C)cc1,-0.3%,?,20.6*,-0.2%,18.9,-2.1%
Cc1cc(C)n(CCNC(=O)c2cc(COc3ccc(F)cc3Cl)on2)n1,2.5%,0.4%,3.6,-2.6%,2.5,0.7%
COc1ccc(C[C@H]2CN3C(=NC[C@@H]3C)N2CCNC(=O)CCC2CCCCC2)cc1,-0.2%,-1.0%,-1.4,15.8µM*,-4.4,3.6%
CCC(=O)Nc1cc(-c2cn3cccnc3n2)ccc1OC,-1.0%,.,.,17.2%,.,.
CC(Sc1ncnc2c1cnn2-c1ccccc1)C(=O)NCC1CCCO1 (stereo not drawn),-8.5%,.,20.1*,-4.8%,64.4,-5.3%
CCn1cc(C2=NC(c3ccccc3)CO2)c2ccccc21 (stereo not drawn),5.2%,0.3%,14.7,2.6%,24.1,1.1%
Cn1c(=O)c2c(-c3ccc(Cl)cc3)n(Cc3ccccc3)cc2n(C)c1=O,1.4%,.,.,-7.7%,.,.
O=C(O)c1ccc2c(c1)ncn2C1CCCC1,-4.6%,0.1%,47.8*,2.1%,113.6*,6.0%[11.5 µM]
CCOc1cccc(/C=N/NS(=O)(=O)c2ccc(C)c([N+](=O)[O-])c2)c1O,2.5%,20.2%,8.4,-4.2%,17.8,8.5%
Cc1cccc(NC(=O)NCC(c2ccc(F)cc2)N2CCN(C)CC2)c1 (stereo not drawn),0.0%,5.5%,19.4*,-0.1%,20.4,-2.9%
Cc1cc2ncc(-c3ccc(Cl)cc3)c(N)n2n1,6.5%,-3.7%,43.5*,-4.9%,63.6*,2.1%
Cc1ccc(CN(C)C(=O)c2ccc3c(c2)NC(=O)CS3)o1,-19.8%,-17.3%,-6.1,10µM*,-8.1,-1.4%
Cn1ccnc1SCC(=O)Nc1ccc2c(c1)OCO2,2.7%,-9.1%,41.0*,-125.7%,68.6,-14.7%
SMILES,Tb PYK inh,FBPA Giardia inh,CHX counter,Sm TGR block,Shiga toxin inh,LmPK inhibitor
O=C(O)[C@H](Cc1c[nH]c2ccccc12)Nc1ncccc1[N+](=O)[O-],-1.8%,-3.6%,-1.2,0.2%,-7.7,2.5%
O=C1CSC(=Nc2ccccc2Cl)N1,14.8%,-2.4%,16.5*,-6.9%,23.2,4.4%
CCc1cc2c(=O)c(-c3ccc4c(c3)OCCO4)coc2cc1OS(C)(=O)=O,-3.4%,-8.5%,42.2*,-0.1%,78.7*,-1.7%
Cc1cc(Oc2ccc(N)cn2)ccc1Cl,0.0%,-7.4%,12.6,?,35.3,8.5%
CC(Sc1nncs1)C(=O)Nc1ccc2c(c1)OCO2 (stereo not drawn),-4.9%,-7.4%,10.5*,5.1%,15.7,-1.2%
Cn1c(N)c(Sc2ccccc2[N+](=O)[O-])c(=O)n(C)c1=O,-3.7%,-3.6%,-4.6,-19.7%,3.3,7.2%
O=C(COc1ccccc1[N+](=O)[O-])Nc1ccc2c(c1)OCO2,2.5%,0.8%,31.4*,-16.3%,66.4*,3.8%
COC(=O)N1CCC2(CCN(Cc3cc(C(F)(F)F)cc(C(F)(F)F)c3)CC2)CC1,-0.2%,0.3%,.,.,.,.
O=c1c2ccccc2nc(N/N=C/c2ccc(O)cc2)n1O,3.0%,-12.9%,2.6,-21.8%,21.3,?
O=C(Nc1c(-c2ccccc2)nc2ccccn12)c1ccco1,5.4%,0.9%,11.5*,-0.3%,4.5,-1.7%
CCCn1c(CCC(=O)O)ccc1-c1ccc(OC)cc1,-0.2%,2.6%,-2.3,39.8µM*,-10.2,4.9%
NC(=O)c1cc(-c2csc(NCCc3ccccc3)n2)ccc1O,-5.5%,-10.0%,-5.3,-3.8%,18.3,-0.8%
C=CCN1c2ccccc2[C@]23C[C@@H](C(=O)OC)N(S(=O)(=O)c4ccc(C(F)(F)F)cc4)C2=NC(C(=O)OC)=C(C(=O)OC)[C@H]13,.,4.5%[12.9 µM],.,.,.,3.8%[11.5 µM]
CC1(NC(=O)Cn2cc(C(F)(F)F)ccc2=O)CCS(=O)(=O)C1 (stereo not drawn),-1.0%,.,.,-6.1%,.,.
O=C(CC1CCCC1)N1CCN(S(=O)(=O)c2cccc(Br)c2)CC1,1.1%,.,.,.,.,.
O=C1CCN(Cc2ccccc2)CCN1CCSc1ccccc1,-4.7%,-3.1%,41.6*,?,41.0*,-1.6%
O=C1CCCc2cc(S(=O)(=O)NCC3CCC(C(=O)NCc4ccc(F)cc4)CC3)ccc2N1 (stereo not drawn),-3.4%,.,.,?,.,.
Cc1ccc(CSc2nnc(SCC(=O)N/N=C/c3c(C)nn(-c4ccccc4)c3C)s2)cc1,-0.7%,3.3%,76.3*,-1.1%,119.9*,-0.5%
Cc1noc(C(=O)NCc2ccccc2)c1Cl,0.8%,0.2%,-0.5,4.6%,-18.6,0.2%
O=C(CSc1nnc(-c2ccccc2)c(-c2ccccc2)n1)NC1CCCCC1,-0.2%[15.4 µM],.,.,-13.4%,.,.
O=C(O)c1ccccc1C(=O)NNc1cccc(Cl)n1,-1.3%,-5.5%,48.8*,-9.0%,97.5*,-4.7%
COc1ccc2c(c1)CC/C(=C/c1ccncc1)C2=O,-9.3%,0.3%,31.9*,3.6%,54.2,-19.4%
O=C(NC1(C(F)(F)F)NC(=O)N(Cc2ccco2)C1=O)c1cccs1 (stereo not drawn),0.6%,6.8%,-4.0,35.5µM*,-15.9,0.8%
Cc1cc(N2CCN(c3nc(-c4ccccc4)cs3)CC2)c2ccccc2n1,-16.6%,7.0%,-2.2,1.6%,-6.4,0.6%
COC(=O)NCC(C)OC(=O)Nc1ccc(Cl)cc1 (stereo not drawn),1.7%,-0.3%,11.0,10.1%,54.9*,9.4%
CCOc1ccccc1-n1c(N)c(C(=O)OC)c2nc3ccccc3nc21,1.8%,.,.,-3.4%,.,.

# Screening data: PubChem BioAssay, National Center for Advancing Translational Sciences (NCATS)
